According to PubChem BioAssay (NCI):
Compounds without any hit were thinned out: in the full panel of roughly 83,000, 20% have a hit.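 Note: values are percent growth. 100 is the growth of untreated cells, values between 100 and 0 indicate rising inhibition; between -100 and 0 indicates cell death.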 The source made the active and inactive calls. The calls were made as follows: active = growth percent below 10; inactive = the rest.

Columns and labels:
Test in all cases: NCI-60 one-dose screen, 48 h (100 = growth as untreated, 0 = no growth, -100 = all killed)
Conditions in all cases: 10 µM unless noted
NCI-H23 lung = test system: NCI-H23 lung
NCI-H226 lung = test system: NCI-H226 lung
NCI-H322M lung = test system: NCI-H322M lung
HOP-62 NSCLC = test system: HOP-62 NSCLC
NCI-H460 lung = test system: NCI-H460 lung
NCI-H522 lung = test system: NCI-H522 lung
A549/ATCC NSCLC = test system: A549/ATCC NSCLC
786-0 renal = test system: 786-0 renal
COLO 205 colon = test system: COLO 205 colon
HOP-92 NSCLC = test system: HOP-92 NSCLC

Measured: growth

CC(C)C(C(=O)O)n1c(O)c(/C=C2/C=c3cc4c(cc3=NC2=O)OCO4)sc1=S (configuration not stated)
inactive: NCI-H23 lung 98.4% | NCI-H226 lung 101% | NCI-H322M lung 103% | HOP-62 NSCLC 115% | NCI-H460 lung 114% | NCI-H522 lung 99.4% | A549/ATCC NSCLC 110% | 786-0 renal 105% | COLO 205 colon 115%

CCCSc1nc(NCCc2c[nH]c3ccccc23)c(C#N)c(-c2ccc(OC)cc2)n1
inactive: NCI-H23 lung 73.7% | NCI-H226 lung 50.7% | NCI-H322M lung 89% | HOP-62 NSCLC 64.5% | NCI-H460 lung 19% | HOP-92 NSCLC 64.7% | NCI-H522 lung 43.8% | 786-0 renal 31.9% | COLO 205 colon 61.3%

CC(=O)Oc1ccc(/C=C/C(=O)N[C@@H](Cc2ccccc2)C(O)C(=O)NCc2ccccc2)cc1OC(C)=O (some centres not stated)
inactive: NCI-H23 lung 93.3% | NCI-H226 lung 102% | NCI-H322M lung 83.4% | HOP-62 NSCLC 95.2% | NCI-H460 lung 56% | HOP-92 NSCLC 90% | NCI-H522 lung 17.2% | 786-0 renal 81.6% | COLO 205 colon 91.1%

COc1ccc(N2N=C(c3ccc4c(c3)OCO4)CC2c2cccc(NC(=O)CCCNS(=O)(=O)c3ccc(F)cc3)c2)cc1 (configuration not stated)
active: NCI-H522 lung -7.84%
inactive: NCI-H23 lung 73.7% | NCI-H226 lung 67.2% | NCI-H322M lung 76.1% | HOP-62 NSCLC 82.4% | NCI-H460 lung 50.6% | HOP-92 NSCLC 90.4% | 786-0 renal 62.5% | COLO 205 colon 65.3%

CSc1ccccc1NC(=O)c1ccc2nnn(/C(C#N)=C/c3ccccn3)c2c1
active: NCI-H23 lung -96.6% | NCI-H226 lung -94.6% | HOP-62 NSCLC 6.29% | NCI-H460 lung -44% | HOP-92 NSCLC -80.8% | NCI-H522 lung -96.4% | 786-0 renal -98.5% | COLO 205 colon -83.1%
inactive: NCI-H322M lung 40.5%

O=c1[nH]n(C(=S)N/N=C/c2ccccc2Cl)c(=O)c2ccccc12
active: NCI-H23 lung -43.6% | NCI-H226 lung -19.9% | NCI-H322M lung 5.29% | HOP-62 NSCLC -2.31% | HOP-92 NSCLC -0.742% | NCI-H522 lung -61.7% | COLO 205 colon -60.9%
inactive: NCI-H460 lung 14.5% | 786-0 renal 12.9%

CN1CCN(c2ccc3c(c2)nc(NNC(=O)c2cnccn2)c2cccn23)CC1
inactive: NCI-H322M lung 27.7%
active: NCI-H23 lung 1.16% | NCI-H226 lung -7.98% | HOP-62 NSCLC -24.4% | NCI-H460 lung 2.41% | HOP-92 NSCLC -29.3% | NCI-H522 lung -16.7% | 786-0 renal -95.5% | COLO 205 colon -64%

C=C1CC[C@@H]2[C@]3(C)COC(c4cn[nH]c4-c4ccc(C)cc4)O[C@@H]3CC[C@@]2(C)[C@@H]1C/C=C1/C(=O)OCC1O (some centres not stated)
active: NCI-H23 lung -8.25% | NCI-H226 lung -65.3% | HOP-92 NSCLC -9.12% | NCI-H522 lung -58.4% | 786-0 renal -64%
inactive: NCI-H322M lung 79.9% | HOP-62 NSCLC 27.4% | NCI-H460 lung 67% | COLO 205 colon 12.8%

O=C(NN1C(=O)/C(=C/C=C/c2ccc([N+](=O)[O-])o2)SC1=S)c1cccc(O)c1
active: NCI-H23 lung -89% | NCI-H226 lung -92.2% | NCI-H322M lung -66.9% | HOP-62 NSCLC -73.5% | NCI-H460 lung -49.3% | NCI-H522 lung -96.6% | A549/ATCC NSCLC -67.4% | 786-0 renal -91.5% | COLO 205 colon -79.7%

CC(=O)c1cc(C(=O)c2ccccc2)n2c1ccc1ccccc12
inactive: NCI-H23 lung 105% | NCI-H226 lung 94% | NCI-H322M lung 94.3% | HOP-62 NSCLC 87.5% | NCI-H460 lung 111% | NCI-H522 lung 97.4% | A549/ATCC NSCLC 108% | 786-0 renal 98.7% | COLO 205 colon 110%

CN(C)c1nc(NCCNS(=O)(=O)c2ccc(C3=Nc4c(N)nc(N)nc4NC(c4ccc(Cl)cc4)C3)cc2)nc(Nc2ccc(F)cc2)n1 (configuration not stated)
inactive: NCI-H23 lung 50.8% | NCI-H226 lung 54.7% | NCI-H322M lung 66% | HOP-62 NSCLC 80.3% | NCI-H460 lung 19.4% | NCI-H522 lung 40.1% | A549/ATCC NSCLC 62.7% | 786-0 renal 24.3%
active: COLO 205 colon 3.23%

O=C(NN1C(=O)/C(=C/C=C/c2ccc([N+](=O)[O-])o2)SC1=S)c1ccccc1O
active: NCI-H23 lung -86.1% | NCI-H226 lung -71.2% | NCI-H322M lung -63% | HOP-62 NSCLC -53.5% | NCI-H460 lung -55.7% | NCI-H522 lung -90.7% | A549/ATCC NSCLC -58.2% | 786-0 renal -89.5% | COLO 205 colon -82.1%

COc1c(F)ccc(C(=O)Nc2ccc3nc(NC(=O)C4CCCN(S(=O)(=O)c5ccc(Cl)cc5)C4)sc3c2)c1F (configuration not stated)
inactive: NCI-H23 lung 85.7% | NCI-H226 lung 76% | NCI-H322M lung 86.6% | HOP-62 NSCLC 102% | NCI-H460 lung 81.3% | NCI-H522 lung 76.6% | A549/ATCC NSCLC 65.6% | 786-0 renal 54.7% | COLO 205 colon 77.8%

O=c1[nH]c2ccc(Cl)cc2cc1CSc1nccc(-c2ccc(Cl)cc2)n1
active: NCI-H226 lung 8.77% | HOP-62 NSCLC 7.77%
inactive: NCI-H23 lung 53.9% | NCI-H322M lung 56.8% | NCI-H460 lung 36.6% | NCI-H522 lung 33.6% | A549/ATCC NSCLC 50.1% | 786-0 renal 49.8% | COLO 205 colon 71.7%

Brc1ccc(N/N=C/c2c[nH]c3ccc(Br)cc23)nc1
inactive: NCI-H322M lung 17.6%
active: NCI-H23 lung -58.2% | NCI-H226 lung 3.09% | HOP-62 NSCLC -16.7% | NCI-H460 lung -75.3% | NCI-H522 lung -55.5% | A549/ATCC NSCLC 0.0958% | 786-0 renal -23.8% | COLO 205 colon -89.1%

COc1ccc(/C=C2\C(=N)N=C(SCc3nc4ccccc4[nH]3)NC2=O)cc1
inactive: NCI-H23 lung 100% | NCI-H226 lung 98.1% | NCI-H322M lung 110% | HOP-62 NSCLC 105% | NCI-H460 lung 105% | NCI-H522 lung 103% | A549/ATCC NSCLC 112% | 786-0 renal 114% | COLO 205 colon 122%

COc1cccc(/C=C/c2nc3ccccc3c(=O)n2CC(=O)Nc2ccc(Cl)cc2)c1
active: 786-0 renal 9.62%
inactive: NCI-H23 lung 82.7% | NCI-H226 lung 54.9% | NCI-H322M lung 75% | HOP-62 NSCLC 71.4% | NCI-H460 lung 47.4% | NCI-H522 lung 97.2% | A549/ATCC NSCLC 28.5% | COLO 205 colon 86.4%

CN(C)c1nc(NCCNS(=O)(=O)c2ccc(C(=O)/C=C/c3ccc(F)cc3)cc2)nc(Nc2ccc(F)cc2)n1
active: NCI-H23 lung -84% | NCI-H226 lung -74.4% | NCI-H322M lung -22.6% | HOP-62 NSCLC -71.2% | NCI-H460 lung -75.2% | NCI-H522 lung -96.1% | A549/ATCC NSCLC -56.4% | 786-0 renal -85.6% | COLO 205 colon -85.7%

Cn1cc(-c2cc(N)n3nc(-c4c[nH]c5ccccc45)cc3n2)c2cc(Br)cnc21
active: NCI-H23 lung -63.8% | NCI-H226 lung -33.1% | NCI-H322M lung -50.8% | HOP-62 NSCLC -51.2% | NCI-H460 lung -65.1% | NCI-H522 lung -75.4% | A549/ATCC NSCLC -33% | 786-0 renal -77% | COLO 205 colon -89.3%

COc1ccc(C2CC(c3ccc(S(=O)(=O)NCCNc4nc(Nc5ccc(F)cc5)nc(N(C)C)n4)cc3)=Nc3c(N)nc(N)nc3N2)cc1 (configuration not stated)
inactive: NCI-H23 lung 90.4% | NCI-H226 lung 84.4% | NCI-H322M lung 96.6% | HOP-62 NSCLC 90.3% | NCI-H460 lung 73.6% | NCI-H522 lung 89.4% | A549/ATCC NSCLC 91.3% | 786-0 renal 50.2% | COLO 205 colon 82.8%

Cn1cc(-c2cc3nc(-c4cn(C)c5ncc(Br)cc45)cc(N)n3n2)c2ccccc21
active: NCI-H23 lung -22.5% | NCI-H226 lung -2.09% | NCI-H322M lung -20.2% | HOP-62 NSCLC -34.5% | NCI-H460 lung -54.6% | NCI-H522 lung -70.6% | A549/ATCC NSCLC 2.3% | 786-0 renal -87.7% | COLO 205 colon -81.4%

COC(=O)C[C@](O)(CCCC(C)(C)O)C(=O)O[C@H]1C(OC)=C[C@@]23CCCN2CCc2cc4c(cc2[C@@H]13)OCO4
inactive: HOP-62 NSCLC 14.3%
active: NCI-H23 lung -53.9% | NCI-H226 lung -21.4% | NCI-H322M lung -3.53% | NCI-H460 lung -3.74% | NCI-H522 lung -68.7% | A549/ATCC NSCLC -18.5% | 786-0 renal -14.4% | COLO 205 colon -42.3%

C=C1CCC2C3(C)COC(c4cccs4)OC3CCC2(C)C1CC(Sc1ccccc1)C1=CCOC1=O (configuration not stated)
inactive: NCI-H23 lung 79.1% | NCI-H226 lung 87.7% | NCI-H322M lung 94.9% | HOP-62 NSCLC 118% | NCI-H460 lung 107% | NCI-H522 lung 65.5% | A549/ATCC NSCLC 79.7% | 786-0 renal 91.9% | COLO 205 colon 115%

O=C(CN1C(=O)/C(=C/c2ccccc2F)SC1=S)N1CCOCC1
active: NCI-H522 lung -83.2%
inactive: NCI-H23 lung 89.1% | NCI-H226 lung 66.5% | NCI-H322M lung 90.3% | HOP-62 NSCLC 119% | NCI-H460 lung 102% | A549/ATCC NSCLC 95.5% | 786-0 renal 74.9% | COLO 205 colon 98.5%

COc1c(F)ccc(C(=O)Nc2ccc3nc(NC(=O)C4CCCN(S(=O)(=O)c5ccc(Br)s5)C4)sc3c2)c1F (configuration not stated)
inactive: NCI-H23 lung 82.7% | NCI-H226 lung 75.1% | NCI-H322M lung 97.9% | HOP-62 NSCLC 104% | NCI-H460 lung 86.5% | NCI-H522 lung 74.2% | A549/ATCC NSCLC 79.7% | 786-0 renal 61.5% | COLO 205 colon 101%

COc1ccc(NC(=O)Cn2c3c(sc2=O)[C@H]2[C@@H](O)[C@@H](O)[C@H](O)[C@@H]2CS3)cc1
inactive: NCI-H23 lung 104% | NCI-H226 lung 96.3% | NCI-H322M lung 101% | HOP-62 NSCLC 99.5% | NCI-H460 lung 108% | NCI-H522 lung 94.2% | A549/ATCC NSCLC 100% | 786-0 renal 104% | COLO 205 colon 117%

COc1ccc2c(c1)c(/C=N/Nc1ccc3ccccc3n1)cn2C
active: NCI-H460 lung -64.8% | NCI-H522 lung 3.83% | 786-0 renal -87% | COLO 205 colon -82.7%
inactive: NCI-H23 lung 36.4% | NCI-H226 lung 32.9% | NCI-H322M lung 36.2% | HOP-62 NSCLC 38.1% | A549/ATCC NSCLC 14.9%

CC(C)(C)OC(=O)/C=C/c1cccc2c1C(=O)NC(C)(c1cc3cc(Cl)ccc3oc1=O)N2 (configuration not stated)
inactive: NCI-H23 lung 53% | NCI-H226 lung 50.6% | NCI-H322M lung 60.9% | HOP-62 NSCLC 64% | NCI-H460 lung 43.9% | NCI-H522 lung 34.9% | A549/ATCC NSCLC 27.4% | 786-0 renal 54.5% | COLO 205 colon 19.4%
